Source: PubChem
Six1-Eya2 inh – qHTS Assay for Inhibitors of the Six1/Eya2 Interaction; Homeobox protein SIX1 (Homo sapiens) + Protein phosphatase EYA2 (Homo sapiens), …; AlphaScreen GST-Six1/His-Eya2 binding, biochemical; active compounds read low; activity change, % (concentration not given with the values); 360,000 compounds, 0.56% hits; in the data active = activity change below about -65%; inconclusive = mostly about -30% to -63%
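Six1/Eya2 binding was read as AlphaScreen signal after compounds were pinned into GST-Six1 plus His-tagged Eya2 (5X stock 250/500 nM) in pH 8.0 Tris/NaCl/TCEP buffer, beads added, then incubated 1 h, 37 C, dark.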
CtBP-E1A inh – qHTS Assay for Inhibitors of the CtBP/E1A Interaction; CtBP / adenovirus E1A interaction (AlphaScreen); AlphaScreen GST-E1A/His-CtBP binding, 1536-well; active compounds read low; activity change, % (no concentration beside the values); 340,000 compounds, 0.49% hits; AID 651724, 2012; in the data active = activity change below about -65%; inconclusive = mostly about -30% to -63%
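GST-E1A and His-tagged CtBP (125 nM each as 5X stock) were preincubated with pin-transferred compound for 2 h at 37 °C in the dark, then glutathione donor and nickel acceptor beads were added for 1 h before AlphaScreen reading.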
IL1B secr inh – qHTS for Inhibitors of Inflammasome Signaling: IL-1-beta AlphaLISA Primary Screen; THP-1 LPS/ATP IL-1B secretion, AlphaLISA, 16 h; active compounds read low; activity change, % at 57.5 µM; 360,000 compounds, 4.7% hits; AID 743279, 2014; in the data active = activity change below about -50%; inconclusive = mostly about -30% to -49%
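THP-1 cells pretreated 1 hr with compounds (up to 57.5 uM final), then stimulated with LPS (250 ng/mL final) plus ATP (1.25 mM final); secreted IL-1B measured by AlphaLISA after 16 hr, decreased signal indicating inhibition.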
DT40 TDP1 CPT – qHTS for Inhibitors of human tyrosyl-DNA phosphodiesterase 1 (TDP1): qHTS in cells in presence of CPT; AID 686979, 2013; 420,000 compounds, 12% hits; chicken DT40 Tdp1-/-;hTDP1 cells + 20 nM CPT, ATP luminescence, 48 h; Potency, µM (top dose mostly 46.2 µM), hits mostly inhibitors; note: nearly all actives have a fitted effect of over 55% in size
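Cell growth measured by CellTiter-Glo luminescence after a minimum 48 h, 37 C compound exposure with 20 nM CPT in Tdp1-knockout DT40 cells stably expressing hTDP1, seeded 400/well; qHTS titration format.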
TDP1 block – qHTS Assay for Inhibitors of Tyrosyl-DNA Phosphodiesterase (TDP1) | recombinant TDP1, AlphaScreen DNA substrate cleavage | Potency, µM (top dose mostly 130 µM), usual class: inhibitors | 350,000 compounds, 0.28% hits | AID 485290, 2010; note: nearly all actives have a fitted effect of over 40% in size
Target sequence (Q9NUW8 whole entry, looked up): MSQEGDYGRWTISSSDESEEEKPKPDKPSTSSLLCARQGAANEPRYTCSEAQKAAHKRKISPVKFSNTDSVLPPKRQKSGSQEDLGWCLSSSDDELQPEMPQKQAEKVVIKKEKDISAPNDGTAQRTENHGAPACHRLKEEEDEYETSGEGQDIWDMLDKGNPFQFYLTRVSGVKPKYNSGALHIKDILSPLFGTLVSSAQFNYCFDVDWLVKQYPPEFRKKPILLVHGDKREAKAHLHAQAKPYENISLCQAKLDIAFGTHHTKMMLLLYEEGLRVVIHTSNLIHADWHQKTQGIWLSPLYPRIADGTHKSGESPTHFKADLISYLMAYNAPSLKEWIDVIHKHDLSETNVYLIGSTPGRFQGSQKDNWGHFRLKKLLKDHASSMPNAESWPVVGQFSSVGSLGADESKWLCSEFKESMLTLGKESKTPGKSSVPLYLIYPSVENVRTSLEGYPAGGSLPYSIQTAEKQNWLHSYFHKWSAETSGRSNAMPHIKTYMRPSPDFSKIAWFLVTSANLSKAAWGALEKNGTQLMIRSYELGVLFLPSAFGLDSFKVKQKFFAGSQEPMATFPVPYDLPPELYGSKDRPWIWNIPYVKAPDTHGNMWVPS
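AlphaScreen read-out: signal falls as enzyme removes the 3' tyrosine-FITC from a 5'-biotinylated DNA oligo (15 nM, 5 min, RT). Enzyme was E. coli-made recombinant Tdp1 at 1 nM, exposed to compound for 15 min beforehand; beads 10 ug/ml, 10 min.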
TDP1 cell noCPT – qHTS for Inhibitors of human tyrosyl-DNA phosphodiesterase 1 (TDP1): qHTS in cells in absence of CPT. 420,000 compounds, 15% hits. DT40 Tdp1-/- hTDP1 cells, no CPT, ATP luminescence, 48 h. Potency, µM (doses to about 46.2 µM), actives largely listed as inhibitors; note: nearly all actives have a fitted effect of over 55% in size
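Growth of hTDP1-complemented DT40 Tdp1-knockout cells is measured by ATP luminescence after at least 48 hr compound exposure at 37 °C, with DMSO substituting for the 20 nM CPT used in the parallel screen.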
Hits are given with their value; i = inactive; ? = inconclusive; nt = not tested or not shown; [ ] = remark or other dose. An excerpt weighted towards active compounds, which were near 18% of everything screened. Unless noted, calls come from the whole dose curve; as a rule, active = well fitted curve in the direction sought with a large enough effect; inconclusive = small, poorly fitted or top-dose-only effect, or another doubt; inactive = no such curve, though single readings can be large; an effect the other way counts as inactive or inconclusive.

SMILES	Six1-Eya2 inh	CtBP-E1A inh	IL1B secr inh	DT40 TDP1 CPT	TDP1 block	TDP1 cell noCPT
CC(C(=O)OCC(=O)c1ccc(F)cc1)N1C(=O)C2C3C=CC(C3)C2C1=O (centres undefined)	i	i	i	i	nt	i
Cc1ccccc1NC(=O)CSc1nc2ccc(NC(=O)c3ccco3)cc2s1	nt	nt	nt	16.4µM	i	20.6µM
O=C(COC(=O)c1ccc([N+](=O)[O-])o1)NC1CCCCC1	i	i	i	0.0082µM	i	0.0082µM
N=C1C=CC(=C(c2ccc(N)cc2)c2ccc(N)cc2)C=C1	i	i	i	2.91µM	i	3.26µM
Cc1cccc(-n2cnc3cc(C(=O)NCC4CCCO4)ccc32)c1 (centres undefined)	i	i	?	9.2µM	nt	7.31µM
CCOC(=O)c1c(C)[nH]c(C)c1S(=O)(=O)N1CCCC(C(=O)Nc2ccc(OC)c(Cl)c2)C1 (centres undefined)	nt	nt	nt	i	i	i
CCOc1ccc(N2CC(C(=O)Nc3cccc(S(=O)(=O)N4CCCC4)c3)CC2=O)cc1 (centres undefined)	i	i	i	i	i	i
CCn1c(COc2ccc(=O)n(-c3ccccc3)n2)nnc1SCc1ccccc1	i	i	i	i	i	?
Cc1sc2ncnc(Sc3ccccc3C(=O)Nc3ccc(C#N)cc3)c2c1C	i	i	i	20.6µM	i	20.6µM
CCC(Cn1nnc2ccccc2c1=O)NC(=O)Nc1ccc(C)cc1 (centres undefined)	nt	nt	nt	i	i	?
CS(=O)(=O)c1ccc(NCCN2CCOCC2)c([N+](=O)[O-])c1	i	i	i	i	i	i
Cc1ccc(N(C(=O)c2ccco2)C(C(=O)NC2CCCC2)c2ccco2)c(C)c1 (centres undefined)	i	i	i	i	i	?
O=C(Nc1ccc(-c2nc3ncccc3o2)cc1)c1ccc([N+](=O)[O-])o1	i	i	-80.4	8.2µM	i	3.66µM
Cc1cccc(OCC(=O)Nc2ccc(Cl)c(-c3nc4ncccc4o3)c2)c1C	nt	nt	nt	18µM	i	16µM
COc1ccc(-c2nc3ccc(C4=NNC(=O)CC4C)cc3[nH]2)cc1 (centres undefined)	nt	nt	nt	?	nt	13µM
Cc1ccc(-n2nc3c(N4CCC(C(=O)NC5CCCCC5)CC4)nnc(C)c3c2C)cc1	nt	nt	nt	?	i	12µM
CCN1C(=O)CSc2ccc(C(=O)NC3CCCCC3)cc21	i	i	i	35µM	i	20µM
Cc1oc2ccc(O)c(CN3CCCC3)c2c1C(=O)Nc1cccc(Cl)c1C	nt	nt	nt	16µM	i	21µM
CCOCCCNS(=O)(=O)c1ccc(NC(=O)N2c3ccccc3Sc3ccccc32)cc1	i	i	?	23µM	i	?
CC(=O)C1=CCC(c2ccccc2)N(S(=O)(=O)c2cccc(C)c2)C1 (centres undefined)	i	i	i	16µM	nt	13µM
COc1ccc(Cc2c(-c3ccccc3)nc3ccc(Br)cn23)c(C)c1	i	i	i	21µM	nt	21µM
Cc1ccc(-c2csc(C(C)(O)c3ccc(F)c(F)c3)n2)cc1C (centres undefined)	i	i	i	?	nt	i
CC(C)c1ccc(N2C(=O)CC(Sc3ncn[nH]3)C2=O)cc1 (centres undefined)	i	i	i	4.6µM	?	4.6µM
COC(=O)c1ccc2c(c1)N(Cc1cc(C)ccc1C)C(=O)c1ccccc1S2=O (centres undefined)	nt	nt	nt	nt	i	nt
Cc1ccc2nc(-c3ccc(C#N)cc3)c(Cc3ccccc3C(F)(F)F)n2c1	i	i	i	23µM	nt	?
SMILES	Six1-Eya2 inh	CtBP-E1A inh	IL1B secr inh	DT40 TDP1 CPT	TDP1 block	TDP1 cell noCPT
Cc1ccc(OCC(=O)N2CCCCCCC2)cc1C	i	i	i	i	nt	?
Cc1ccccc1C(=O)NCc1nc2cccnc2n1Cc1ccccc1	nt	nt	nt	?	i	?
Cc1ccc(/C=C/C(=O)N2CCCC(C)C2)cc1 (centres undefined)	i	i	i	i	i	?
Cc1ccccc1CNC(=O)c1sc2ncnc(N(C)C3CCCCC3)c2c1C	nt	nt	nt	?	i	21µM
Cc1nn(CC(=O)N2CCC(N3CCCCC3)CC2)c(=O)c2c1sc1ccccc12	i	nt	i	i	i	i
Cc1cc(NC(=O)CCC(=O)N(Cc2ccco2)C2(C(=O)NC3CCCC3)CCCCC2C)no1 (centres undefined)	i	i	i	?	nt	i
Cc1ncc(CO)c2c1OC(C)(C)OC2	i	i	i	i	i	i
Cc1cnc(C(=O)OC(C)C(=O)Nc2ccc(Oc3ccccc3)cc2)cn1 (centres undefined)	i	i	i	i	i	i
Cn1c(=O)c2c(nc(CN3CCc4ccccc4C3)n2Cc2ccccc2F)n(C)c1=O	i	i	-62.6	8.2µM	i	6.51µM
CC(C)CC(=O)N1C/C=C\C[C@@H](c2ccc(Cl)cc2)N(Cc2ccc(Cl)cc2)C(=O)[C@@H]1Cc1ccccc1	nt	nt	nt	10µM	nt	13µM
COCCNc1nc2cc(-c3ccccc3C)sc2c(=O)n1C	i	i	i	18µM	nt	?
Cc1c(Cl)cccc1Nc1nn2c(=O)c3ccc(C(=O)NCCc4ccccc4)cc3nc2s1	nt	nt	nt	8.2µM	i	5.2µM
COc1ccc(CNCCNC(=O)c2nonc2N)cc1OC	i	i	i	i	i	i
Cc1cc(C)c(C(N)=O)c(SCC(=O)c2ccc(Cl)cc2)n1	i	i	i	?	i	?
COc1cccc(CN(CCC(=O)O)Cc2cccc(OC)c2)c1	i	i	i	i	nt	?
COc1cccc(C(O)c2ncc(-c3cccc4ccccc34)[nH]2)c1 (centres undefined)	i	i	i	16µM	nt	9.2µM
O=C1C2CCCCN2C(=O)N1CCCCN1CCN(c2ccc([N+](=O)[O-])cc2)CC1 (centres undefined)	i	i	i	?	i	15µM
COc1cc(C(c2c(C)[nH][nH]c2=O)c2c(C)[nH][nH]c2=O)ccc1OCc1ccc([N+](=O)[O-])cc1	i	i	i	?	i	?
CC1CCc2c(sc3ncnc(NCCN4CCOCC4)c23)C1 (centres undefined)	i	i	i	i	nt	i
O=C(NCCc1ccc(F)cc1)N1CCOCC1	i	i	i	?	i	i
CCCCCOc1ccc(NC(=O)Cn2c(-c3nonc3N)nc3ccccc32)cc1	nt	nt	nt	?	i	i
COc1ccc(C(=O)CC(=O)c2ccc(C(C)(C)C)cc2)cc1	i	i	i	?	20µM	?
OC(c1ccccc1)(c1ccccc1)C1CCN(CCCOc2ccc3c(c2)CCCC3)CC1	i	i	-115	4.1µM	nt	5.2µM
